Measured values: PubChem BioAssay AID1159580 (chemical genetic matrix, 2015)
About 2,000 (36%) of roughly 5,500 compounds were called active. Roughly 18% stayed inconclusive and do not appear here. Cut-off read from the data, not from the text of the source: active = normalized growth mostly below about 0.91 (no sharp cut-off); inconclusive = no clear call, values can overlap the other calls; inactive = mostly above about 0.92. The list shows a part of the results.

Experiment: chemical genetic growth profiling, strain panel (AID 1159580);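 note: tested at 20 µM; growth read once vehicle control cultures reached saturation at 30 °C; 1 = growth at the plate median or of vehicle wells; lower values mean less growth of the strain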
Conditions: growth OD

Measured: normalized growth

COC(=O)[C@H]1[C@H]2C[C@@H]3c4[nH]c5cc(OC)ccc5c4CCN3C[C@H]2C[C@@H](OC(=O)c2cc(OC)c(OC)c(OC)c2)[C@@H]1OC
inactive: S. cerevisiae deletion strains, locus YKL009W, strain mrt4, hits give low values 1.02 | S. cerevisiae deletion strains, locus YKL068W, hits give low values 1.01 | S. cerevisiae deletion strains, locus YKL085W, strain MDH1 (second series), hits give low values 1.01 | S. cerevisiae deletion strains, locus YKL085W, strain MDH1, hits give low values 1.01 | S. cerevisiae deletion strains, locus YKL160W, strain elf1, hits give low values 0.961 | S. cerevisiae deletion strains, locus YKL190W, strain CNB1, hits give low values 0.967 | S. cerevisiae deletion strains, locus YKR001C, strain vps1, hits give low values 1.03 | S. cerevisiae deletion strains, locus YKR026C, strain gcn3, hits give low values 0.99 | S. cerevisiae deletion strains, locus YKR091W, strain srl3, hits give low values 0.982 | S. cerevisiae deletion strains, locus YLL001W, strain dnm1, hits give low values 1.02 | S. cerevisiae deletion strains, locus YLL026W, hits give low values 0.975 | S. cerevisiae deletion strains, locus YLL041C, strain sdh2, hits give low values 0.983 | S. cerevisiae deletion strains, locus YLR027C, strain aat2, hits give low values 0.986 | S. cerevisiae deletion strains, locus YLR039C, strain RIC1, hits give low values 1.05 | S. cerevisiae deletion strains, locus YLR058C, strain SHM2, hits give low values 0.999 | S. cerevisiae deletion strains, locus YLR102C, strain apc9, hits give low values 1 | S. cerevisiae deletion strains, locus YLR113W, strain HOG1, hits give low values 0.971 | S. cerevisiae deletion strains, locus YLR221C, strain rsa3, hits give low values 1.02 | S. cerevisiae deletion strains, locus YLR258W, strain gsy2, hits give low values 0.965 | S. cerevisiae deletion strains, locus YLR262C, strain YPT6 (second series), hits give low values 1 | S. cerevisiae deletion strains, locus YLR262C, strain YPT6, hits give low values 1.05 | S. cerevisiae deletion strains, locus YLR268W, strain sec22, hits give low values 1.04 | S. cerevisiae deletion strains, locus YLR320W, strain mms22, hits give low values 0.978 | S. cerevisiae deletion strains, locus YLR330W, strain CHS5, hits give low values 1 | S. cerevisiae deletion strains, locus YLR342W, strain FKS1 (second series), hits give low values 0.951 | S. cerevisiae deletion strains, locus YLR342W, strain FKS1, hits give low values 0.959 | S. cerevisiae deletion strains, locus YLR357W, strain rsc2, hits give low values 0.977 | S. cerevisiae deletion strains, locus YLR370C, strain arc18, hits give low values 0.976 | S. cerevisiae deletion strains, locus YLR371W, strain rom2, hits give low values 1.01 | S. cerevisiae deletion strains, locus YLR384C, strain iki3, hits give low values 0.989 | S. cerevisiae deletion strains, locus YLR418C, strain cdc73, hits give low values 0.977 | S. cerevisiae deletion strains, locus YML016C, strain PPZ1, hits give low values 1 | S. cerevisiae deletion strains, locus YML032C, strain rad52, hits give low values 1.02 | S. cerevisiae deletion strains, locus YML120C, strain ndi1, hits give low values 1 | S. cerevisiae deletion strains, locus YML124C, strain tub3, hits give low values 1.02 | S. cerevisiae deletion strains, locus YMR058W, strain fet3, hits give low values 0.986 | S. cerevisiae deletion strains, locus YMR078C, strain ctf18, hits give low values 1.01 | S. cerevisiae deletion strains, locus YMR125W, strain sto1, hits give low values 0.986 | S. cerevisiae deletion strains, locus YMR129W, hits give low values 0.981 | S. cerevisiae deletion strains, locus YMR205C, strain PFK2, hits give low values 0.982 | S. cerevisiae deletion strains, locus YMR223W, strain ubp8, hits give low values 0.995 | S. cerevisiae deletion strains, locus YMR231W, strain pep5, hits give low values 1 | S. cerevisiae deletion strains, locus YMR263W, strain SAP30, hits give low values 0.979 | S. cerevisiae deletion strains, locus YMR307W, strain GAS1, hits give low values 0.912 | S. cerevisiae deletion strains, locus YNL067W, strain RPL9B, hits give low values 0.994 | S. cerevisiae deletion strains, locus YNL071W, strain lat1, hits give low values 0.971 | S. cerevisiae deletion strains, locus YNL128W, strain TEP1, hits give low values 1 | S. cerevisiae deletion strains, locus YNL153C, strain GIM3, hits give low values 1 | S. cerevisiae deletion strains, locus YNL183C, strain NPR1, hits give low values 0.949 | S. cerevisiae deletion strains, locus YNL209W, strain ssb2, hits give low values 0.984 | S. cerevisiae deletion strains, locus YNL233W, strain BNI4, hits give low values 0.997 | S. cerevisiae deletion strains, locus YNL248C, strain rpa49, hits give low values 0.955 | S. cerevisiae deletion strains, locus YNL250W, strain rad50, hits give low values 1.01 | S. cerevisiae deletion strains, locus YNL271C, strain bni1, hits give low values 1.02 | S. cerevisiae deletion strains, locus YNL298W, strain CLA4, hits give low values 1.02 | S. cerevisiae deletion strains, locus YNL307C, strain MCK1, hits give low values 1.01 | S. cerevisiae deletion strains, locus YNL322C, strain KRE1 (second series), hits give low values 0.976 | S. cerevisiae deletion strains, locus YNL322C, strain KRE1, hits give low values 0.995 | S. cerevisiae deletion strains, locus YNR049C, strain mso1, hits give low values 0.972 | S. cerevisiae deletion strains, locus YNR052C, strain pop2, hits give low values 1 | S. cerevisiae deletion strains, locus YOL006C, strain TOP1, hits give low values 0.989 | S. cerevisiae deletion strains, locus YOL012C, strain htz1 0.714 | S. cerevisiae deletion strains, locus YOL147C, strain pex11, hits give low values 1.02 | S. cerevisiae deletion strains, locus YOR001W, strain rrp6, hits give low values 1.03 | S. cerevisiae deletion strains, locus YOR061W, strain CKA2, hits give low values 0.999 | S. cerevisiae deletion strains, locus YOR069W, strain VPS5, hits give low values 1 | S. cerevisiae deletion strains, locus YOR070C, strain gyp1, hits give low values 0.983 | S. cerevisiae deletion strains, locus YOR080W, strain dia2, hits give low values 0.982 | S. cerevisiae deletion strains, locus YOR083W, strain WHI5, hits give low values 0.948 | S. cerevisiae deletion strains, locus YOR106W, strain vam3, hits give low values 0.947 | S. cerevisiae deletion strains, locus YOR136W, strain idh2, hits give low values 1.02 | S. cerevisiae deletion strains, locus YOR144C, strain elg1, hits give low values 1.01 | S. cerevisiae deletion strains, locus YOR184W, strain ser1, hits give low values 1.04 | S. cerevisiae deletion strains, locus YOR231W, strain MKK1, hits give low values 0.983 | S. cerevisiae deletion strains, locus YOR265W, strain rbl2, hits give low values 0.988 | S. cerevisiae deletion strains, locus YOR270C, strain vph1, hits give low values 0.969 | S. cerevisiae deletion strains, locus YOR290C, strain snf2, hits give low values 0.948 | S. cerevisiae deletion strains, locus YOR316C, strain cot1, hits give low values 1.01 | S. cerevisiae deletion strains, locus YPL051W, strain arl3, hits give low values 0.979 | S. cerevisiae deletion strains, locus YPL055C, strain LGE1, hits give low values 0.972 | S. cerevisiae deletion strains, locus YPL078C, strain atp4, hits give low values 0.972 | S. cerevisiae deletion strains, locus YPL106C, strain sse1, hits give low values 0.895 | S. cerevisiae deletion strains, locus YPL240C, strain hsp82, hits give low values 0.992 | S. cerevisiae deletion strains, locus YPL241C, strain CIN2, hits give low values 0.997 | S. cerevisiae deletion strains, locus YPL256C, strain CLN2, hits give low values 0.983 | S. cerevisiae deletion strains, locus YPR119W, strain clb2, hits give low values 1.01 | S. cerevisiae deletion strains, locus YPR141C, strain kar3, hits give low values 1.02 | S. cerevisiae deletion strains, locus YPR163C, strain tif3, hits give low values 1.02 | S. cerevisiae deletion strains, locus YPR167C, strain met16, hits give low values 1.01 | S. cerevisiae deletion strains, strain wtn01, hits give low values 1.01 | S. cerevisiae strains, strain wild type, hits give low values 0.986
